# Laboratory results from PubChem BioAssay (NCI).
# Compounds without any hit were thinned out: in the full panel of roughly 83,000, 20% have a hit.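 Assay: single dose, 48 h. Readout: percent growth (0 = no net growth; negative = cell death). Active: <10.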 A number with no mark means an inactive call. Activity calls are given as the source filed them.
# Tested on: NCI-H322M lung
# Assay: NCI-60 one-dose screen, 48 h (100 = growth as untreated, 0 = no growth, -100 = all killed)
# Settings: 10 µM unless noted
row,SMILES,growth
1,Cc1ccc(Cl)cc1NC(=O)c1cc2ccccc2cc1O,-3.32% (active)
2,CC1SC(c2ccc(OCc3ccccc3)cc2)N(NC(=O)C(O)(c2ccccc2)c2ccccc2)C1=O (stereo unspecified),49.1%
3,O=c1cc(C2NNC(=S)N2)c2ccc3ccccc3c2o1 (stereo unspecified),101%
4,Cc1ccc(Nc2nc(N)nc(CSCC(=O)NN)n2)cc1,100%
5,O=[N+]([O-])c1ccc(OCCO)cc1,104%
6,O=C(CSc1nnc(-c2ccc(NC(=O)c3cccnc3)cc2)o1)N[C@@H](Cc1ccc(O)cc1)C(=O)O,99.8%
7,O=C(/C=C/c1ccco1)c1ccc(Nc2nc(Nc3ccc(F)cc3)nc(Nc3ccc(Cl)cc3)n2)cc1,48.3%
8,CCOC(=O)c1c(-c2ccc(Cl)cc2)c(C#N)c(=O)n(-c2ccccc2CC)c1N,78.7%
9,COC(=O)[C@]12CC[C@@H](C)[C@H](C)[C@@H]1C1=CC[C@@H]3[C@@]4(C)C(C=O)=C[C@@](C)(COC(C)=O)C4=CC[C@@]3(C)[C@]1(C)CC2,24.8%
10,C[C@]12CC[C@@H]3c4cc(OC(F)F)c(O)cc4CC[C@H]3[C@@H]1CC[C@@H]2OS(N)(=O)=O,45.4%
11,NCCCNc1nc2ccccc2c2c(=O)c3cccc(Cl)c3sc12,22.4%
12,O=C(N=c1oc2ccccc2cc1-c1cc2ccccc2[nH]1)c1ccc(Cl)cc1,53.5%
13,CSc1n(Cc2ccc3ccccc3c2)c(C)c[n+]1Cc1ccc2ccccc2c1,40.5%
14,COC(=O)CCC1=C(C)C2=NC1=CC1=NC(=CC3=NC(=Cc4[nH]c(/c(=C(/C)O)c4C)=C2)C(C(C)=O)=C3C)C(C)=C1CCC(=O)OC,102%
15,COc1ccc(Nc2nnc(SCc3ccccc3F)s2)cc1,116%
16,O=C(N/N=C/C=C/c1ccc([N+](=O)[O-])o1)c1cc2ccccc2cc1O,-6.76% (active)
17,OC(COc1ccccc1Cl)COc1ccccc1Cl,110%
18,c1ccc(-c2nc([P+](c3ccccc3)(c3ccccc3)c3ccccc3)c(N3CCOCC3)o2)cc1,21%
19,O=C1CCc2c(sc3[nH]c(=S)n(-c4ccc(OC(F)(F)F)cc4)c(=O)c23)C1,90.5%

row,SMILES,growth
1,O=C(Nc1ccc(Cl)cc1)Nc1ccc(Cl)c(C(F)(F)F)c1,17.1%
2,COc1ccc(C2CC(c3cccc(OC)c3)=NN2C(=O)c2cc(OC)c(OC)c(OC)c2)cc1 (stereo unspecified),45.1%
3,CCOC(=O)C/C(C)=N\NC(=O)c1ccncc1,90.6%
4,COc1ccc2oc3c(C)c4c(c(C)c3c2c1)C(=O)N(Cc1ccccc1)C4=O,92.4%
5,CC(C)=C[C@@H]1c2c(c3ccccc3n(C)c2=O)O[C@H]2c3c(c4ccccc4n(C)c3=O)OC(C)(C)[C@@H]12,112%
6,Cc1ccc(NCCN(C)C)c2c(=O)c3ccccc3sc12,53.5%
7,C=C1C(=O)O[C@H]2[C@H]1CC/C(COC(=O)C(=O)c1c[nH]c3ccccc13)=C\CC[C@@]1(C)O[C@@H]21,24.6%
8,Oc1ccc(CN2CCC(N3CCOCC3)CC2)c2cccnc12,57%
9,O=C1CCC2=C3C4CCCCC4C(=O)C4CCCC(OC2C1)C34 (stereo unspecified),18%
10,Cc1cc(=O)[nH]c(N=Nc2c(O)[nH]c3ccccc23)n1,123%
11,COc1cc(/C=C/C(=O)N2CCN(C(=O)c3cc(OC)c(OC)c(OC)c3)CC2)ccc1OCCCN1C(=O)c2cccc3cccc(c23)C1=O,100%
12,Cc1ccc(S(=O)(=O)N/N=C\c2cc(Cl)ccc2O)cc1,114%
13,COc1cc(OC)cc(C2CC(=O)Nc3c2c(C)nn3-c2nc3ccccc3[nH]2)c1 (stereo unspecified),59.9%
14,Cc1ccc(S(=O)(=O)n2cc(CNc3ccc(N4CCOCC4=O)cc3)c3ccccc32)cc1,100%
15,CC1O[C@@H](OC2[C@H](OC(=O)/C=C/c3ccc(O)c(O)c3)C(COC3O[C@H](C)C(O)C(O)[C@@H]3O)O[C@@H](OCCc3ccc(O)c(O)c3)[C@H]2O)[C@@H](O)C(O)[C@H]1O (stereo partly specified),89.4%
16,CS(=O)c1cccc(-c2ccc3nc(N)n(-c4ccc(C(F)(F)F)cc4)c(=O)c3c2)c1 (stereo unspecified),103%
17,CCOc1ccccc1-n1c(CN2CCN(C(=O)COc3ccc(CNCCCCCCN4C5CCCC4CC(OC(=O)Nc4cc(C)ccc4OC)C5)cc3)CC2)nc2ccccc2c1=O (stereo unspecified),-98.1% (active)
18,O=C(O)CN1C(=O)CCC1=O,123%
19,Cc1cccc(NC(=O)CSc2nc3ccccc3[nH]2)c1,97%

# Tested on: HOP-62 NSCLC
# Assay: as above
# Settings: 10 µM unless noted
row,SMILES,growth
1,Cc1ccc(Cl)cc1NC(=O)c1cc2ccccc2cc1O,-23.8% (active)
2,CC1SC(c2ccc(OCc3ccccc3)cc2)N(NC(=O)C(O)(c2ccccc2)c2ccccc2)C1=O (stereo unspecified),79%
3,O=c1cc(C2NNC(=S)N2)c2ccc3ccccc3c2o1 (stereo unspecified),95.1%
4,Cc1ccc(Nc2nc(N)nc(CSCC(=O)NN)n2)cc1,101%
5,O=[N+]([O-])c1ccc(OCCO)cc1,101%
6,O=C(CSc1nnc(-c2ccc(NC(=O)c3cccnc3)cc2)o1)N[C@@H](Cc1ccc(O)cc1)C(=O)O,98%
7,O=C(/C=C/c1ccco1)c1ccc(Nc2nc(Nc3ccc(F)cc3)nc(Nc3ccc(Cl)cc3)n2)cc1,96.2%
8,CCOC(=O)c1c(-c2ccc(Cl)cc2)c(C#N)c(=O)n(-c2ccccc2CC)c1N,97.5%
9,COC(=O)[C@]12CC[C@@H](C)[C@H](C)[C@@H]1C1=CC[C@@H]3[C@@]4(C)C(C=O)=C[C@@](C)(COC(C)=O)C4=CC[C@@]3(C)[C@]1(C)CC2,-7.82% (active)
10,C[C@]12CC[C@@H]3c4cc(OC(F)F)c(O)cc4CC[C@H]3[C@@H]1CC[C@@H]2OS(N)(=O)=O,43.3%
11,NCCCNc1nc2ccccc2c2c(=O)c3cccc(Cl)c3sc12,19.3%
12,O=C(N=c1oc2ccccc2cc1-c1cc2ccccc2[nH]1)c1ccc(Cl)cc1,63.1%
13,CSc1n(Cc2ccc3ccccc3c2)c(C)c[n+]1Cc1ccc2ccccc2c1,4.62% (active)
14,COC(=O)CCC1=C(C)C2=NC1=CC1=NC(=CC3=NC(=Cc4[nH]c(/c(=C(/C)O)c4C)=C2)C(C(C)=O)=C3C)C(C)=C1CCC(=O)OC,98.8%
15,COc1ccc(Nc2nnc(SCc3ccccc3F)s2)cc1,103%
16,O=C(N/N=C/C=C/c1ccc([N+](=O)[O-])o1)c1cc2ccccc2cc1O,-33.9% (active)
17,OC(COc1ccccc1Cl)COc1ccccc1Cl,117%
18,c1ccc(-c2nc([P+](c3ccccc3)(c3ccccc3)c3ccccc3)c(N3CCOCC3)o2)cc1,-2.79% (active)
19,O=C1CCc2c(sc3[nH]c(=S)n(-c4ccc(OC(F)(F)F)cc4)c(=O)c23)C1,53.1%

row,SMILES,growth
1,O=C(Nc1ccc(Cl)cc1)Nc1ccc(Cl)c(C(F)(F)F)c1,11.3%
2,COc1ccc(C2CC(c3cccc(OC)c3)=NN2C(=O)c2cc(OC)c(OC)c(OC)c2)cc1 (stereo unspecified),39.9%
3,CCOC(=O)C/C(C)=N\NC(=O)c1ccncc1,97.7%
4,COc1ccc2oc3c(C)c4c(c(C)c3c2c1)C(=O)N(Cc1ccccc1)C4=O,88.9%
5,CC(C)=C[C@@H]1c2c(c3ccccc3n(C)c2=O)O[C@H]2c3c(c4ccccc4n(C)c3=O)OC(C)(C)[C@@H]12,115%
6,Cc1ccc(NCCN(C)C)c2c(=O)c3ccccc3sc12,36.2%
7,C=C1C(=O)O[C@H]2[C@H]1CC/C(COC(=O)C(=O)c1c[nH]c3ccccc13)=C\CC[C@@]1(C)O[C@@H]21,2.66% (active)
8,Oc1ccc(CN2CCC(N3CCOCC3)CC2)c2cccnc12,17.2%
9,O=C1CCC2=C3C4CCCCC4C(=O)C4CCCC(OC2C1)C34 (stereo unspecified),34.5%
10,Cc1cc(=O)[nH]c(N=Nc2c(O)[nH]c3ccccc23)n1,119%
11,COc1cc(/C=C/C(=O)N2CCN(C(=O)c3cc(OC)c(OC)c(OC)c3)CC2)ccc1OCCCN1C(=O)c2cccc3cccc(c23)C1=O,94.1%
12,Cc1ccc(S(=O)(=O)N/N=C\c2cc(Cl)ccc2O)cc1,105%
13,COc1cc(OC)cc(C2CC(=O)Nc3c2c(C)nn3-c2nc3ccccc3[nH]2)c1 (stereo unspecified),-44.2% (active)
14,Cc1ccc(S(=O)(=O)n2cc(CNc3ccc(N4CCOCC4=O)cc3)c3ccccc32)cc1,84.6%
15,CC1O[C@@H](OC2[C@H](OC(=O)/C=C/c3ccc(O)c(O)c3)C(COC3O[C@H](C)C(O)C(O)[C@@H]3O)O[C@@H](OCCc3ccc(O)c(O)c3)[C@H]2O)[C@@H](O)C(O)[C@H]1O (stereo partly specified),103%
16,CS(=O)c1cccc(-c2ccc3nc(N)n(-c4ccc(C(F)(F)F)cc4)c(=O)c3c2)c1 (stereo unspecified),98%
17,CCOc1ccccc1-n1c(CN2CCN(C(=O)COc3ccc(CNCCCCCCN4C5CCCC4CC(OC(=O)Nc4cc(C)ccc4OC)C5)cc3)CC2)nc2ccccc2c1=O (stereo unspecified),-92% (active)
18,O=C(O)CN1C(=O)CCC1=O,97.1%
19,Cc1cccc(NC(=O)CSc2nc3ccccc3[nH]2)c1,88.7%
